Measurements taken from PubChem BioAssay (Tox21).
Results filed as inconclusive are left out. Calls of active or inactive are those of the source. Unless noted, calls follow the shape of the full dose curve.

Legend:
[1] = Nuclear factor erythroid 2-related factor 2/antioxidant responsive element (Nrf2/ARE) small molecule agonists: qHTS cell viability counter screen in human keratinocytes (AID 1919968; active = well fitted curve in the direction sought with a large enough effect in the repeat runs; an effect the other way counts as inactive or inconclusive; also: nearly all actives have a fitted effect of over 55% in size)
Summary of the method: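 After a 5 h attachment period, ARE-reporter keratinocytes were dosed with compounds in DMSO and then cultured 23 h at 37 C. Cell viability came from CellTiter-Fluor signal read after a further 1 h.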

[2] = Nuclear factor erythroid 2-related factor 2/antioxidant responsive element (Nrf2/ARE) small molecule agonists: luciferase reporter gene qHTS assay in human keratinocytes (AID 1919969); also: nearly all actives have a fitted effect of over 35% in size
[3] = biological target: Gonadotropin-releasing hormone receptor (Homo sapiens) (UniProt P30968); experiment: Human gonadotropin-releasing hormone receptor (GnRHR) small molecule agonists, calcium flux assay in GnRHR-HEK293 cells (AID 1920063); also: nearly all actives have a fitted effect of over 35% in size
Sequence of Gonadotropin-releasing hormone receptor (Homo sapiens) (P30968 whole entry, looked up): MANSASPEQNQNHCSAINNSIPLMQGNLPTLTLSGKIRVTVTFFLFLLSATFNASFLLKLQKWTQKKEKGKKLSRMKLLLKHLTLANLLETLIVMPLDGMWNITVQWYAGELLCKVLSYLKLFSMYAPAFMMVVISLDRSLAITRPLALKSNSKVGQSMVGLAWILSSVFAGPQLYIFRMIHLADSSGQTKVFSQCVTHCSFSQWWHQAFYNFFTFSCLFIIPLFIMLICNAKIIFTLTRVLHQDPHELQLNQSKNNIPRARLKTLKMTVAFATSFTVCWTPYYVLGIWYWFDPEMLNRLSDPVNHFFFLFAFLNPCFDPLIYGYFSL
Summary of the method: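 We seeded human GnRHR-expressing HEK293 cells for 18 hours, loaded them with calcium dye for an hour at 37 C, added test compounds, and recorded fluorescence intensity kinetically for three minutes.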

[4] = biological target: KiSS-1 receptor (Homo sapiens) (UniProt Q969F8); experiment: Human kisspeptin (KISS1R) small molecule agonists, calcium flux assay in KISS1R-HEK293 cells (AID 1920064; active = well fitted curve in the direction sought with a large enough effect in the repeat runs; an effect the other way counts as inactive or inconclusive)
Sequence of KiSS-1 receptor (Homo sapiens) (Q969F8 whole entry, looked up): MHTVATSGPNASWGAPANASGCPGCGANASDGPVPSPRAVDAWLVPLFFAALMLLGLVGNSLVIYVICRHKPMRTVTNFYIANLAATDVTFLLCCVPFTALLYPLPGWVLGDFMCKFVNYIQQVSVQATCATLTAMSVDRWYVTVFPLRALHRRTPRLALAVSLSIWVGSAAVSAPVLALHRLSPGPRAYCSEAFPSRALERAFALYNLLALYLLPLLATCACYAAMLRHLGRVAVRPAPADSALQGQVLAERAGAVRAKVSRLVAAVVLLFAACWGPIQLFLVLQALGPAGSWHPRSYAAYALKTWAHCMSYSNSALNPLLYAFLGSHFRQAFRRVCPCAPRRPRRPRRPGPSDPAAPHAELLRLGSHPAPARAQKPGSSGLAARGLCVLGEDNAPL
Summary of the method: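 Kinetic calcium assay, 1 s sampling over 3 min at Ex/Em 480/540, in HEK293 cells engineered with human KISS1R; compounds delivered in DMSO after 1 h dye loading.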

[5] = G protein-coupled receptor (GPCR) small molecule agonists, calcium flux assay: HEK293 wild type cell line counter screen (AID 1920065)
Summary of the method: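 Calcium-sensitive dye, loaded 1 h at 37 C into cells cultured 18 h, reports compound-evoked calcium release as fluorescence (Ex/Em 480/540), measured over 3 min. Agonist mode; 15-point titrations, triplicate.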

[6] = p53 small molecule agonists, cell-based qHTS assay with human liver microsomes (AID 1963577);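 also: p53 response element beta-lactamase reporter cells with liver microsomes plus NADPH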
Summary of the method: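 p53RE-bla cells; 5 h settle, 37 C/5% CO2; cpd + HLM 0.5 mg/mL + NADPH 0.5 mg/mL (final); 16 h 37 C; LiveBLAzer 2 h RT dark; fluorescence readout.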

[7] = p53 small molecule agonists, cell-based qHTS assay with human liver microsomes: qHTS cell viability counter screen (AID 1963579); also: nearly all actives have a fitted effect of over 45% in size
Summary of the method: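 Luminescent CellTiter-Glo read-out, 30 min at room temperature, gauged cytotoxicity in p53RE-bla cells exposed 16 h at 37 C to DMSO-dissolved compounds with metabolic activation by human liver microsomes and NADPH, each 0.5 mg/mL final.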

[8] = p53 small molecule agonists, cell-based qHTS assay with rat liver microsomes: qHTS cell viability counter screen (AID 1963580); also: nearly all actives have a fitted effect of over 45% in size
Summary of the method: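 In HCT-116 cells carrying a p53 response element-bla reporter, compounds were metabolically activated in situ by rat liver microsomes with NADPH over 16 h. Cell ATP content then served as the cytotoxicity measure.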

[9] = p53 small molecule agonists, cell-based qHTS assay (AID 1963582; active = well fitted activation curve with a large enough effect in the signal ratio in the repeat runs, not every such curve was filed as active; the % refers to the signal ratio)
Summary of the method: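 In this cell-based concentration-response screen, a p53 response element drives beta-lactamase; cells received DMSO-borne compounds after 5 h culture and were incubated a further 16 h before FRET substrate development.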

[10] = biological target: 5-hydroxytryptamine receptor 2A (Homo sapiens) (UniProt P28223); experiment: 5-hydroxytryptamine receptor 2A (HTR2A) small molecule antagonists, cell-based qHTS assay (AID 1963586); also: nearly all actives have a fitted effect of over 45% in size
Sequence of 5-hydroxytryptamine receptor 2A (Homo sapiens) (P28223 whole entry, looked up): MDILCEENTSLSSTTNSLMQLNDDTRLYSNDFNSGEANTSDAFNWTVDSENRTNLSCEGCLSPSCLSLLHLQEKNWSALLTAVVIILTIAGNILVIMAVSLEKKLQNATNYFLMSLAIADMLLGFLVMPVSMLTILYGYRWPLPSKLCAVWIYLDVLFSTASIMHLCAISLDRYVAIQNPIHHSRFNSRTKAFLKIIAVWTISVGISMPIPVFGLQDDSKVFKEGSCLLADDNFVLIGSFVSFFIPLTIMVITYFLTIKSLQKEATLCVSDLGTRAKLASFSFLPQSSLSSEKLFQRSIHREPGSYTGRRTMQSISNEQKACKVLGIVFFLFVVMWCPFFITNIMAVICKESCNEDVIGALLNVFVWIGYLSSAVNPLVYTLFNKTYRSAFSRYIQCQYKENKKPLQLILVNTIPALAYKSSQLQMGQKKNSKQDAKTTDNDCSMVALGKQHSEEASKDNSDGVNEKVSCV
Summary of the method: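 Antagonist-mode intracellular calcium assay: DOI (4 nM) added after 5 min compound pre-incubation at room temperature to dye-loaded HTR2A-CHO cells. Fluorescence followed for 3 min, sampled every second.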

[11] = biological target: 5-hydroxytryptamine receptor 2A (Homo sapiens) (UniProt P28223); experiment: 5-hydroxytryptamine receptor 2A (HTR2A) small molecule agonists, cell-based qHTS assay (AID 1963587); also: nearly all actives have a fitted effect of over 30% in size
Summary of the method: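 HTR2A-CHO cells, plated 18 h at 37 C/5% CO2, dye-loaded 1 h at 37 C; compounds in DMSO added by pin tool (agonist mode). Intracellular calcium flux read as kinetic fluorescence on FDSS over 2 min at 1 s intervals.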

[12] = biological target: Muscarinic acetylcholine receptor M1 (Homo sapiens) (UniProt P11229); experiment: Cholinergic receptor muscarinic 1 (CHRM1) small molecule antagonists, cell-based qHTS assay (AID 1963588); also: nearly all actives have a fitted effect of over 40% in size
Sequence of Muscarinic acetylcholine receptor M1 (Homo sapiens) (P11229 whole entry, looked up): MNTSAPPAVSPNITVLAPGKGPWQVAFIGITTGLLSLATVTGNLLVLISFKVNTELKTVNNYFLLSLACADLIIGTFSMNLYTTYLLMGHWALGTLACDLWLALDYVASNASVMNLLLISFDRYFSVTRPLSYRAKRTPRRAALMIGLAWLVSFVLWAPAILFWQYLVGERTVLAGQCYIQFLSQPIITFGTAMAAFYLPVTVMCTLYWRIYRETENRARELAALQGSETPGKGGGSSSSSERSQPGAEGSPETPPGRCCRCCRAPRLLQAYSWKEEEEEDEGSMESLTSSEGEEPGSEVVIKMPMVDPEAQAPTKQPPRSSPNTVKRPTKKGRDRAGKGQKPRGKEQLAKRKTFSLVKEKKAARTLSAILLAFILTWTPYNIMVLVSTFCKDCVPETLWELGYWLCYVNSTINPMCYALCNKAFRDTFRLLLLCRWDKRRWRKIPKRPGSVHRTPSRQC
Summary of the method: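 CHRM1-CHO calcium-flux assay, antagonist mode. Cells were seeded 18 h, dye-loaded 1 h at 37 C and given compound for 5 min at RT, then acetylcholine was added at 50nM. FDSS fluorescence was read 3 min; 15 concentrations, three runs.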

[13] = biological target: Muscarinic acetylcholine receptor M1 (Homo sapiens) (UniProt P11229); experiment: Cholinergic receptor muscarinic 1 (CHRM1) small molecule agonists, cell-based qHTS assay (AID 1963589); also: nearly all actives have a fitted effect of over 35% in size
Summary of the method: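 Measures agonist-induced intracellular calcium rise. Stable human CHRM1 CHO line, 1 h dye load at 37 C, compounds from DMSO, kinetic fluorescence read.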

[14] = cAMP Responsive Elements (CRE) small molecule agonists, cell-based qHTS assay (AID 1963590)
Summary of the method: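 A CRE-responsive beta-lactamase reporter in HEK 293T cells was used. Treatment ran 3 h at 37 C; detection used LiveBLAzer B/G FRET substrate for 2 h at room temperature.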

[15] = biological target: Beta-2 adrenergic receptor (Homo sapiens) (UniProt P07550); experiment: Adrenergic beta2 receptor (ADRB2) small molecule antagonists, cell-based qHTS assay (AID 1963592); also: series mostly up to about 92 µM; nearly all actives have a fitted effect of over 50% in size
Sequence of Beta-2 adrenergic receptor (Homo sapiens) (P07550 whole entry, looked up): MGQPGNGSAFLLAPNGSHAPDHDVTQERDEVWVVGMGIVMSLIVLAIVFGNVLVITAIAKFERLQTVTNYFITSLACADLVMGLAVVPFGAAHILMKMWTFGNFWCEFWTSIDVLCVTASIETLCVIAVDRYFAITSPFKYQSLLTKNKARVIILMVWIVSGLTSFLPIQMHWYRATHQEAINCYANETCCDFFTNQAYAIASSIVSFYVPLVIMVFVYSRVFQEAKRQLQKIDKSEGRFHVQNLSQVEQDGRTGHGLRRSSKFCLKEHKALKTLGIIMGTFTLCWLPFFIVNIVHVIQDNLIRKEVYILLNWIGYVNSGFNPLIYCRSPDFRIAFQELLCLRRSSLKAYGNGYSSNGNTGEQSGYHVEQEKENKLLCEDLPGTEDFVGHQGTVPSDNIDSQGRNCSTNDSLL
Summary of the method: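 Cells (CHO, stable ADRB2 overexpression) incubated 18-20hr at 37C; compounds added from DMSO; agonist mix (1nM isoproterenol, 100uM IBMX, 25uM Ro-20-1724) added; 0.5hr RT; d2-cAMP and anti-cAMP-cryptate added; 1hr RT; 665/615 nm read.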

[16] = biological target: Beta-2 adrenergic receptor (Homo sapiens) (UniProt P07550); experiment: Adrenergic beta2 receptor (ADRB2) small molecule agonists, cell-based qHTS assay (AID 1963593);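 also: CHO cells stably overexpressing human ADRB2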
Summary of the method: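 CHO cells stably over-expressing ADRB2 were plated overnight at 37C, then dosed with compounds plus a stimulation mix containing 100uM IBMX and 25uM Ro-20-1724 for 0.5hr at room temperature. cAMP was measured by HTRF competition, 1hr.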

[17] = biological target: D(2) dopamine receptor (Homo sapiens) (UniProt P14416); experiment: Dopamine D2 receptor (DRD2) small molecule agonists, cell-based qHTS assay (AID 1963594); also: nearly all actives have a fitted effect of over 35% in size
Sequence of D(2) dopamine receptor (Homo sapiens) (P14416 whole entry, looked up): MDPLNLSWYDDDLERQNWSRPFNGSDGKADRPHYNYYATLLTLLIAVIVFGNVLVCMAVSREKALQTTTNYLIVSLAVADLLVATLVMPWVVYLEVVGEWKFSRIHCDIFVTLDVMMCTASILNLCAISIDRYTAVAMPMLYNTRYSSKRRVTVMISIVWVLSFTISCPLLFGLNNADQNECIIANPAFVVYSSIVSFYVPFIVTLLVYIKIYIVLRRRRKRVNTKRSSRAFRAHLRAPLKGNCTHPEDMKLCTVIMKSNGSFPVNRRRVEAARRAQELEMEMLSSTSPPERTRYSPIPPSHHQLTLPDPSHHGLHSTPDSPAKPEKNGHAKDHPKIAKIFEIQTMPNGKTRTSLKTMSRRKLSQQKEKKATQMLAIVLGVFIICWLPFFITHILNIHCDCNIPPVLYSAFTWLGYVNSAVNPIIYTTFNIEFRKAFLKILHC
Summary of the method: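 HEK293 cells stably expressing DRD2 were cultured 24 h at 37 C, then given Ro20-1724 (0.1 mM final) and compounds for 10 min at room temperature. NKH477 (200nM) was then added for 30 min. cAMP was read by HTRF.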

[18] = biological target: D(2) dopamine receptor (Homo sapiens) (UniProt P14416); experiment: Dopamine D2 receptor (DRD2) small molecule antagonists, cell-based qHTS assay (AID 1963595; active = well fitted inhibition curve with a large enough effect in the signal ratio in the repeat runs, with a control signal flat; the % refers to the signal ratio)
Summary of the method: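 HTRF cAMP read-out at 665 and 620 nm emission (340 nm excitation). Antagonist mode: compounds were tested against 12 nM quinpirole in DRD2-HEK293 cells, with 200 nM NKH477 raising cAMP and 0.1 mM Ro20-1724 blocking its breakdown.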

[19] = cAMP Responsive Elements (CRE) small molecule antagonists, cell-based qHTS assay (AID 1963591; active = well fitted inhibition curve with a large enough effect in the signal ratio in the repeat runs, not every such curve was filed as active; the % refers to the signal ratio)
Summary of the method: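 HEK293T cells carrying a CRE-driven beta-lactamase reporter receive compound and NKH477 (0.25 uM final) for 3 h. Fluorescence from LiveBLAzer B/G FRET substrate is read after 2 h at room temperature.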

[20] = p53 small molecule agonists, cell-based qHTS assay with rat liver microsomes (AID 1963578)
Summary of the method: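 Rat liver microsome activation: microsomes 0.5 mg/mL, NADPH 0.5 mg/mL final; p53RE-bla cells, 16 h 37 C; LiveBLAzer readout, 2 h RT dark.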
% is scaled to controls: 0 for no effect and ±100 for the full control effect.

OCc1ccccc1O
inactive: Potency [1] | Potency [2] | Potency [3] | Potency [4] | Potency [5] | Potency [6] | Potency [7] | Potency [8] | Potency [9] | Potency [10] | Potency [11] | Potency [12] | Potency [13] | Potency [14] | Potency [15] | Potency [16] | Potency [17] | Potency [18]

CC/C=C\CC1=C(C)CCC1=O
inactive: Potency [1] | Potency [2] | Potency [3] | Potency [4] | Potency [5] | Potency [6] | Potency [7] | Potency [8] | Potency [9] | Potency [10] | Potency [11] | Potency [13] | Potency [14] | Potency [19] | Potency [15] | Potency [16] | Potency [17] | Potency [18]

O=[N+]([O-])c1ccc(Oc2ccc([N+](=O)[O-])cc2)cc1
inactive: Potency [1] | Potency [2] | Potency [3] | Potency [4] | Potency [5] | Potency [6] | Potency [7] | Potency [8] | Potency [9] | Potency [10] | Potency [11] | Potency [12] | Potency [14] | Potency [19] | Potency [15] | Potency [16] | Potency [17] | Potency [18]

CC(=O)CC(=O)Nc1ccc2[nH]c(=O)[nH]c2c1
inactive: Potency [1] | Potency [2] | Potency [3] | Potency [4] | Potency [5] | Potency [20] | Potency [7] | Potency [8] | Potency [9] | Potency [10] | Potency [11] | Potency [12] | Potency [13] | Potency [14] | Potency [19] | Potency [15] | Potency [16] | Potency [17] | Potency [18]

C(/C=C/C=C/Nc1ccccc1)=Nc1ccccc1
inactive: Potency [1] | Potency [2] | Potency [3] | Potency [4] | Potency [5] | Potency [6] | Potency [7] | Potency [8] | Potency [9] | Potency [10] | Potency [11] | Potency [12] | Potency [13] | Potency [14] | Potency [19] | Potency [16] | Potency [17] | Potency [18]

CCCCNc1ccccc1
inactive: Potency [1] | Potency [2] | Potency [3] | Potency [4] | Potency [5] | Potency [6] | Potency [7] | Potency [8] | Potency [9] | Potency [10] | Potency [11] | Potency [12] | Potency [13] | Potency [14] | Potency [19] | Potency [15] | Potency [18]

COCC(C)OC(C)=O (stereo not given)
inactive: Potency [1] | Potency [2] | Potency [3] | Potency [4] | Potency [5] | Potency [6] | Potency [7] | Potency [8] | Potency [9] | Potency [10] | Potency [11] | Potency [12] | Potency [14] | Potency [19] | Potency [15] | Potency [17] | Potency [18]

C=CCCCCCCCCCCC
inactive: activity change, negative = cytotoxicity [1] -0.936% [at 8.39 µM] | activity, positive = activation [2] -0.901% [at 8.39 µM] | activity change [3] -0.462% [at 5.22 µM, stronger effect = higher value] | activation [4] 3.21% [at 6.97 µM] | activation [5] -0.84% [at 5.23 µM] | activation [6] 1.56% [at 5.99 µM] | activity change, negative = cytotoxicity [7] 1.8% [at 5.99 µM] | activity change, negative = cytotoxicity [8] -1.27% [at 5.99 µM] | activation [9] 0.37% [at 5.99 µM] | activity, negative = inhibition [10] 4.71% [at 5.62 µM] | activation [11] 0.539% [at 7.02 µM] | activity, negative = inhibition [12] -16.9% [at 5.58 µM] | activation [13] -0.585% [at 6.97 µM] | activation [14] -0.0768% [at 8.39 µM] | activity change, negative = inhibition [15] -1.18% [at 8.39 µM] | activation [16] -13.4% [at 8.39 µM] | activation [17] -0.7% [at 8.39 µM] | activity change, negative = inhibition [18] -0.184% [at 8.38 µM]

OCC(CO)N[C@H]1C[C@](O)(CO)[C@@H](O)[C@H](O)[C@H]1O
inactive: Potency [1] | Potency [2] | Potency [3] | Potency [4] | Potency [5] | Potency [6] | Potency [7] | Potency [8] | Potency [10] | Potency [11] | Potency [13] | Potency [14] | Potency [19] | Potency [15] | Potency [16] | Potency [17] | Potency [18]

Cc1cc(C)c(C(=O)O)c(C)c1
inactive: Potency [1] | Potency [2] | Potency [3] | Potency [4] | Potency [5] | Potency [6] | Potency [7] | Potency [8] | Potency [9] | Potency [10] | Potency [11] | Potency [12] | Potency [14] | Potency [19] | Potency [15] | Potency [16] | Potency [17] | Potency [18]

CC(O)C(CO)C(C)O (stereo not given)
inactive: Potency [1] | Potency [2] | Potency [3] | Potency [4] | Potency [5] | Potency [6] | Potency [7] | Potency [8] | Potency [10] | Potency [11] | Potency [12] | Potency [13] | Potency [14] | Potency [19] | Potency [15] | Potency [16] | Potency [17] | Potency [18]

Cc1ncsc1CCO
inactive: Potency [1] | Potency [2] | Potency [3] | Potency [4] | Potency [5] | Potency [6] | Potency [7] | Potency [8] | Potency [9] | Potency [10] | Potency [11] | Potency [12] | Potency [13] | Potency [14] | Potency [19] | Potency [15] | Potency [16] | Potency [17] | Potency [18]

CC#N
inactive: Potency [1] | Potency [2] | Potency [3] | Potency [4] | Potency [5] | Potency [6] | Potency [7] | Potency [8] | Potency [9] | Potency [10] | Potency [12] | Potency [13] | Potency [14] | Potency [19] | Potency [15] | Potency [17] | Potency [18]

CC1(C)[C@H]2CC[C@](C)(C2)[C@H]1O
inactive: Potency [1] | Potency [2] | Potency [3] | Potency [4] | Potency [5] | Potency [6] | Potency [7] | Potency [8] | Potency [9] | Potency [12] | Potency [13] | Potency [14] | Potency [15] | Potency [16] | Potency [17]

CC1=C(C=O)C(C)(C)CC=C1
inactive: Potency [1] | Potency [2] | Potency [3] | Potency [4] | Potency [5] | Potency [6] | Potency [7] | Potency [8] | Potency [9] | Potency [10] | Potency [11] | Potency [13] | Potency [14] | Potency [19] | Potency [15] | Potency [16] | Potency [17] | Potency [18]
